Results filed as inconclusive are left out. Entries that show only a call come without a potency. A structure can be active in one record and inactive in another. The source made the active and inactive calls. Unless noted, the call rests on the fitted dose curve; in most records, active means well fitted curve in the direction sought with a large enough effect in the repeat runs; inconclusive means weak or mixed curves; inactive means no such curve, though single readings can be large; an effect the other way counts as inactive or inconclusive.
Experiments:
[1] = qHTS assay to identify small molecule agonists of the estrogen receptor alpha (ER-alpha) signaling pathway in the presence of an antagonist - cell viability counter screen (AID 1259386);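 further: cells exposed to compounds for 22 h at 37 °C before the viability read; nearly all actives have a fitted effect of over 30% in size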; further: potency means the concentration at half of the fitted maximal effect
Method in brief: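 Steps: 5-day stripped-FBS culture; seed and incubate 24hr; add ICI-182,780 (10.0nM final); pin 15-point compound titration; incubate 22hr at 37C; add CellTiter-Fluor at 21hr; read fluorescence.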

[2] = molecular target: Progesterone receptor (Homo sapiens) (UniProt P06401); assay: qHTS assay to identify small molecule agonists of the progesterone receptor (PR) signaling pathway (AID 1346784; calls by dose curve; further: nearly all actives have a fitted effect of over 30% in size)
Sequence of Progesterone receptor (Homo sapiens) (P06401 whole entry, looked up): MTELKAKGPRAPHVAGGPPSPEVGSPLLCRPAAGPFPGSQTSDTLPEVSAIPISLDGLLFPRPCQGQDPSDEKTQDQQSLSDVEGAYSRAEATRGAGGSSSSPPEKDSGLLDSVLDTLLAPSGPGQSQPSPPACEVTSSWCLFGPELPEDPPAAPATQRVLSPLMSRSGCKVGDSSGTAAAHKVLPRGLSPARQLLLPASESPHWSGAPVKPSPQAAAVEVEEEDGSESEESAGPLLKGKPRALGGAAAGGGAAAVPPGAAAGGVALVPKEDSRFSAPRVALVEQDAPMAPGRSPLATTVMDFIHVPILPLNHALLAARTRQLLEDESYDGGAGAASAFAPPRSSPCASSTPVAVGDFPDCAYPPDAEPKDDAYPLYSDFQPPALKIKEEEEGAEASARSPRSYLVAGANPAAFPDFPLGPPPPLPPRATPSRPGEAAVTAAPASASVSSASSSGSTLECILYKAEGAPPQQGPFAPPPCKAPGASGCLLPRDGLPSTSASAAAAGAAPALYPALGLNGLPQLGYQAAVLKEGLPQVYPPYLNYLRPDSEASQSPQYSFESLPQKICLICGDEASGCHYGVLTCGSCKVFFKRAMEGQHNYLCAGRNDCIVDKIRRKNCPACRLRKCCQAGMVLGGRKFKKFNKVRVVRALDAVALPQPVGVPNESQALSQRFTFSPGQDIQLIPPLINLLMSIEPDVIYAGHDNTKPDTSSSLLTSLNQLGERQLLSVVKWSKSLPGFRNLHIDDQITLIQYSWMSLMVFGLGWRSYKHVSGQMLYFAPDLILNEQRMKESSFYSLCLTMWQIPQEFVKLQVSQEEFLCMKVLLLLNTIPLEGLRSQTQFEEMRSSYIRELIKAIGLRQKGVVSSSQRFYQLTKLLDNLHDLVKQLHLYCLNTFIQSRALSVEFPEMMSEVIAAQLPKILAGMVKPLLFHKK
Method in brief: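 Agonist qHTS: compounds pinned onto 3,000 PR-UAS-bla HEK 293T cells per well in charcoal-stripped serum medium, 16hr at 37C, then beta-lactamase activity measured by LiveBLAzer FRET fluorescence after 2 hours at room temperature.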

[3] = molecular target: Progesterone receptor (Homo sapiens) (UniProt P06401); assay: qHTS assay to identify small molecule antagonists of the progesterone receptor (PR) signaling pathway (AID 1346795; active means well fitted inhibition curve with a large enough effect in the signal ratio in the repeat runs, not every such curve was filed as active; the % refers to the signal ratio)
Method in brief: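 Antagonist mode with agonist R5020 at 1 nM final and 16 hr incubation at 37C. Reporter was beta-lactamase driven by UAS in HEK293T (PR-UAS-bla), 2% charcoal-stripped serum; signal from LiveBLAzer FRET substrate, 2 hr at room temperature.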

[4] = qHTS assay to identify small molecule antagonists of the progesterone receptor (PR) signaling pathway - cell viability counter screen (AID 1346798); further: series mostly up to about 92 µM; nearly all actives have a fitted effect of over 50% in size
Method in brief: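 Cytotoxicity read as CellTiter-Glo luminescence (30 min, room temperature) in the same wells as the beta-lactamase readout. HEK293T PR-UAS-bla cells in charcoal-stripped 2% FBS received compound and R5020, then 16 h at 37C, 5% CO2.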

[5] = qHTS assay to identify small molecule agonists of the progesterone receptor (PR) signaling pathway - cell viability counter screen (AID 1346799; calls by dose curve; further: nearly all actives have a fitted effect of over 45% in size)
Method in brief: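 Cytotoxicity measured by CellTiter-Glo luminescence (30 min, RT) in the same wells as the PR beta-lactamase agonist read. Those HEK293T cells had 16 h compound treatment at 37 C in 2% charcoal-stripped FBS medium.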

[6] = qHTS assay to identify small molecule antagonists of the TGF-beta/Smad signaling pathway - cell viability counter screen (AID 1346824); further: nearly all actives have a fitted effect of over 50% in size
Method in brief: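 Cytotoxicity counter-screen run in the same wells as the beta-lactamase Smad reporter read: CellTiter-Glo luminescence after 30 min at room temperature. HEK 293T SBE-bla cells had 5 hr compound exposure at 37 C with TGF-beta1 (0.25 ng/mL stock).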

[7] = qHTS assay to identify small molecule agonists of the TGF-beta/Smad signaling pathway - cell viability counter screen (AID 1346829); further: top concentration of the series differs between compounds; nearly all actives have a fitted effect of over 45% in size
Method in brief: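 Tox21 qHTS format: SBE-bla HEK 293T cells treated with DMSO-dissolved compounds for 5 hr; CellTiter-Glo luminescence after 30 min at room temperature.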

[8] = qHTS assay to identify small molecule agonists of the TGF-beta/Smad signaling pathway (AID 1346859; active means well fitted activation curve with a large enough effect in the signal ratio in the repeat runs, not every such curve was filed as active; the % refers to the signal ratio; further: series mostly up to about 77 µM)
Method in brief: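 Fluorescence (ex 405 nm; em 460 and 530 nm) was read 2 h after LiveBLAzer FRET substrate at RT. The preceding compound treatment of overnight-plated SBE-bla HEK293T cells lasted 5 h at 37 C.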

[9] = molecular target: Thyrotropin-releasing hormone receptor (Homo sapiens) (UniProt P34981); assay: qHTS assay to identify small molecule antagonists of the thyrotropin-releasing hormone receptor (TRHR) signaling pathway (AID 1346877; active means well fitted inhibition curve with a large enough effect in the repeat runs, not every such curve was filed as active; further: series mostly up to about 51 µM)
Sequence of Thyrotropin-releasing hormone receptor (Homo sapiens) (P34981 whole entry, looked up): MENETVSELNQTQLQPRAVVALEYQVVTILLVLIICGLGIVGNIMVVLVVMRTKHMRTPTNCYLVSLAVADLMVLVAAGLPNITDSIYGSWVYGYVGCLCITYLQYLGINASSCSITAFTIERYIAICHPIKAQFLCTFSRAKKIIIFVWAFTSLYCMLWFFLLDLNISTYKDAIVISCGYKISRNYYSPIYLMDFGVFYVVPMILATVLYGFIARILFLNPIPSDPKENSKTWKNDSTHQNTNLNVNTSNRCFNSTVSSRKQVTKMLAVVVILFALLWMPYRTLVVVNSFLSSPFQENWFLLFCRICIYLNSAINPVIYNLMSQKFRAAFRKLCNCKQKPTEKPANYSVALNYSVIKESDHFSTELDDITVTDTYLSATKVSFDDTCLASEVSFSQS
Method in brief: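 Human TRHR in HEK293 cells; inhibition of the intracellular calcium rise triggered by 1 nM TRH was followed by fluorescence over 3 min. Compounds were run at 15 concentrations, three replicates each.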

[10] = molecular target: Thyrotropin-releasing hormone receptor (Homo sapiens) (UniProt P34981); assay: qHTS assay to identify small molecule agonists of the thyrotropin-releasing hormone receptor (TRHR) signaling pathway (AID 1346891; calls by dose curve; further: series mostly up to about 58 µM)
Method in brief: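 Agonist-mode intracellular calcium readout: kinetic fluorescence over 3 min at 1 s intervals after compound addition to TRHR-HEK293 cells (18 h seeded, 2 h dye-loaded at 37 C). Fifteen concentrations, triplicates.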

[11] = Human pregnane X receptor (PXR) small molecule agonists, qHTS cell viability counter screen (AID 1346977); further: nearly all actives have a fitted effect of over 50% in size; further: potency means the concentration at half of the fitted maximal effect
Method in brief: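 Same-well viability read: CellTiter-Fluor added after 23 hr compound exposure, fluorescence measured 1 hr later. Cells were PXR-Luc HepG2 seeded at 2,000/well in 5% charcoal-stripped FBS medium, rested 5 hr before dosing at 37 C.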

[12] = Caspase-3/7 induction in HepG2 cells by small molecules, qHTS assay (AID 1346978); further: nearly all actives have a fitted effect of over 15% in size
Method in brief: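 Caspase-3/7 induction was measured by Caspase-Glo 3/7 luminescence (30 min, room temperature) after a 17 hr compound exposure of wild-type HepG2 cells seeded at 2,000 per well and pre-incubated 5 hr.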

[13] = Caspase-3/7 induction in CHO-K1 cells by small molecules, qHTS cell viability counter screen (AID 1346979); further: nearly all actives have a fitted effect of over 35% in size; further: potency means the concentration at half of the fitted maximal effect
Method in brief: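 Cytotoxicity counter screen: CellTiter-Fluor added to compound-treated wild-type CHO-K1 cells at 16 h (37C, 5% CO2), fluorescence measured 1 h later; same wells as caspase-3/7 measurement.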

[14] = Caspase-3/7 induction in CHO-K1 cells by small molecules, qHTS assay (AID 1346980); further: nearly all actives have a fitted effect of over 15% in size
Method in brief: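 Luminescent Caspase-Glo 3/7 read (30min, room temperature) quantified apoptosis induction. Cells were wild-type CHO-K1, treated with compound for 17hr at 37 C and 5% CO2.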

[15] = Caspase-3/7 induction in HepG2 cells by small molecules, qHTS cell viability counter screen (AID 1346981); further: nearly all actives have a fitted effect of over 30% in size; further: potency means the concentration at half of the fitted maximal effect
Method in brief: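 The parent HepG2 line is plated at 2,000 cells per well and rested 5 hr before compound pinning from DMSO stocks. Following a 16-hr treatment at 37 C, a fluorogenic live-cell substrate (CellTiter-Fluor) reports viability after 1 hr.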

[16] = molecular target: Nuclear receptor subfamily 1 group I member 2 (Homo sapiens) (UniProt O75469); assay: Human pregnane X receptor (PXR) small molecule agonists, qHTS assay (AID 1346982); further: nearly all actives have a fitted effect of over 35% in size
Sequence of Nuclear receptor subfamily 1 group I member 2 (Homo sapiens) (O75469 whole entry, looked up): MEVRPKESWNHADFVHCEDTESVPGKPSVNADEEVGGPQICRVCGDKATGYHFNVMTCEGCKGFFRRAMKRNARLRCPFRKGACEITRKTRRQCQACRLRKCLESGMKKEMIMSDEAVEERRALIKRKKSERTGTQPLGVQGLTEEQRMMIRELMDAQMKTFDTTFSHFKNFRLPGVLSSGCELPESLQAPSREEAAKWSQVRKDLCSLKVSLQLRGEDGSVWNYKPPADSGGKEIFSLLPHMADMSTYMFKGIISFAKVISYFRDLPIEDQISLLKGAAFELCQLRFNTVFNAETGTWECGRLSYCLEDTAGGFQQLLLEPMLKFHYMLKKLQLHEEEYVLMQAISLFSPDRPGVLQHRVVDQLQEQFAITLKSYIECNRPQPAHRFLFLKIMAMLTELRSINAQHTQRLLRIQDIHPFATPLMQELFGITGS
Method in brief: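 After plating in 5% charcoal-stripped FBS and a 5 hr rest, PXR-Luc HepG2 cells received compounds in DMSO. Following 24 hr at 37 C, ONE-Glo was added and light output read.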

[17] = molecular target: Cytochrome P450 2D6 (Homo sapiens) (UniProt P10635); assay: Cytochrome P450 Family 2 Subfamily D Member 6 (CYP2D6) small molecule antagonists: luciferase reporter qHTS assay (AID 1671196); further: nearly all actives have a fitted effect of over 50% in size; further: potency means the concentration at half of the fitted maximal effect
Sequence of Cytochrome P450 2D6 (Homo sapiens) (P10635 whole entry, looked up): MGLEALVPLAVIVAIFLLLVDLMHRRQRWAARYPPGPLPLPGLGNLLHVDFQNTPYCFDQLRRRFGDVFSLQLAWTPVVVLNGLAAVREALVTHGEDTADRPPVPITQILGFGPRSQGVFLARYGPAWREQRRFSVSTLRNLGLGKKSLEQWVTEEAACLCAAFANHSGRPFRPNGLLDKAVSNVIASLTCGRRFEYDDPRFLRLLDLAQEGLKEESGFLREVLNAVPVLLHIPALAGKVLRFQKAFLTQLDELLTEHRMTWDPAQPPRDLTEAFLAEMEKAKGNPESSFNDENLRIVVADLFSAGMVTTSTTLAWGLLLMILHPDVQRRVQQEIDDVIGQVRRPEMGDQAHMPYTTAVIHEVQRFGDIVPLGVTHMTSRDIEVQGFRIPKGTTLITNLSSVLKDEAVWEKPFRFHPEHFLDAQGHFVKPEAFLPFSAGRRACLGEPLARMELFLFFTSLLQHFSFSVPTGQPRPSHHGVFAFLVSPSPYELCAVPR
Method in brief: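 Quantitative HTS of Tox21 chemicals against CYP2D6 using a luminescent proluciferin substrate. After NADPH addition, 1 h room-temperature reaction; luminescence recorded 20 min post detection reagent.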

Row | SMILES | Potency [1] | Potency [2] | Potency [3] | Potency [4] | Potency [5] | Potency [6] | Potency [7] | outcome [8] | Potency [9] | Potency [10] | Potency [11] | Potency [12] | Potency [13] | Potency [14] | Potency [15] | Potency [16] | Potency [17]
1 | CC(C)(O)CCC(C)(C)O | inactive | inactive | inactive | inactive | inactive | inactive | inactive | inactive | inactive | inactive | inactive | inactive | inactive | inactive | inactive | inactive | inactive
2 | c1ccc2c(c1)CCCC2C1=NCCN1 (stereo unspecified) | inactive | inactive | inactive | inactive | inactive | inactive | inactive | inactive | inactive | inactive | inactive | inactive | inactive |  | inactive |  | 
3 | C/C=C/c1ccc(OCC)c(O)c1 | inactive | inactive | inactive | inactive | inactive | inactive | inactive | inactive | inactive | inactive | inactive | inactive | inactive | inactive | inactive | inactive | inactive
4 | COC(=O)/C=C/c1ccccc1 | inactive | inactive | inactive | inactive | inactive | inactive | inactive | inactive | inactive | inactive | inactive |  | inactive |  | inactive | inactive | 35.6 µM (active) and inactive
5 | Nc1ccc(O)cc1 | 31.8 µM (active) and inactive | inactive | inactive | inactive | inactive | inactive | inactive |  | inactive | inactive | 56.6 µM (active) and inactive | inactive | 56.6 µM (active) | inactive | 56.6 µM (active) and inactive | inactive | 37 µM (active)
6 | CC1COC(=O)O1 (stereo unspecified) | inactive | inactive | inactive | inactive | inactive | inactive | inactive | inactive | inactive | inactive | inactive | inactive | inactive | inactive | inactive | inactive | inactive

Reference: PubChem BioAssay (Tox21)
